Data published in PubChem BioAssay (NCATS).
Inconclusive results are not listed. Where a call stands in place of a potency, no number is given. Calls of active or inactive are those of the source. The call rests on the fitted dose curve; in most records, active means well fitted curve in the direction sought with a large enough effect; inconclusive means small, poorly fitted or top-dose-only effect, or another doubt; inactive means no such curve, though single readings can be large; an effect the other way counts as inactive or inconclusive.

Tests used:
[1] = biological target: Calcium and integrin-binding protein 1 (Homo sapiens) (UniProt Q99828); assay: Primary qHTS for Identification of Calcium Integrin Binding Protein 1 (CIB1) Competitor (AID 1508620); conditions: CIB1-GST / FITC-alphaIIb peptide fluorescence polarization; series mostly up to 57.7 µM
Method in brief: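 Fluorescence polarization competition: CIB1-GST (1 uM final) preincubated with compound 15 min at room temperature, then FITC-labeled alphaIIb peptide (100 nM final) added for another 15 min. Polarization read at Ex 480/Em 540.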

[2] = Counterscreen qHTS for small molecule stabilizers of the endoplasmic reticulum resident proteome: GLuc-NoTag assay (AID 1508627); conditions: Gaussia luciferase NoTag secretion counterscreen, luminescence, thapsigargin 100 nM for final 4 h; series mostly up to 76.4 µM
Method in brief: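 SH-SY5Y cells stably expressing constitutively secreted GLuc (no SERCaMP tag) were pre-incubated 5 h, treated with compound for 19 h, then 100 nM thapsigargin for 4 h at 37C; medium GLuc read by coelenterazine luminescence.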

[3] = Confirmatory qHTS for small molecule stabilizers of the endoplasmic reticulum resident proteome: Secreted ER Calcium Modulated Protein (SERCaMP) assay (AID 1508628); conditions: SERCaMP secreted luciferase ER calcium/proteostasis reporter; series mostly up to 76.3 µM; further: nearly all actives have a fitted effect of over 40% in size
Method in brief: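 We seeded SH-SY5Y-GLuc-SERCaMP cells, added compounds (three concentrations in the primary run, eleven up to 76.6 uM in confirmation), incubated 16 h, depleted ER calcium with thapsigargin, and read luciferase 4 h later.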

[4] = Primary qHTS for small molecule stabilizers of the endoplasmic reticulum resident proteome: Secreted ER Calcium Modulated Protein (SERCaMP) assay (AID 1508630); conditions: SH-SY5Y GLuc-SERCaMP (Gaussia luciferase released on ER calcium loss) secretion, thapsigargin, luminescence; series mostly up to 38.4 µM
Method in brief: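 GLuc-SERCaMP-expressing SH-SY5Y cells, pretreated 16 h with compound, are challenged with thapsigargin to empty ER calcium stores; after 4 h, coelenterazine is added directly to the medium and luminescence is imaged.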
Potency means the concentration at half of the fitted maximal effect.

Calcium and integrin-binding protein 1 (Homo sapiens), sequence (Q99828 whole entry, looked up): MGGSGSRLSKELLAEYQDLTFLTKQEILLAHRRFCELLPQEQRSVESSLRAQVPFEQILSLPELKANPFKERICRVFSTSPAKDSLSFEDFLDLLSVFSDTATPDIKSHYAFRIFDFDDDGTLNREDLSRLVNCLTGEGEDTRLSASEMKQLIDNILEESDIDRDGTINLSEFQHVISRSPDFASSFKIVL

| SMILES | Potency [1] | Potency [2] | Potency [3] | Potency [4] |
| --- | --- | --- | --- | --- |
| CC(C)C[C@H](NC(=O)c1cc2ccccc2s1)C(=O)N1CCN(C(=O)[C@H](CO)NS(=O)(=O)c2ccc(Cl)cc2Cl)CC1 | inactive | 44.7 µM (active) | 15.8 µM (active) | 23.7 µM (active) |
| CNc1nc(-c2ccc3c(N)n[nH]c3c2)cc(N2C[C@@H](C(=O)NC3CCCCC3)CC[C@@H]2C)n1 | inactive |  |  | inactive |
| Cc1cc2nc3c(=O)[nH]c(=O)nc-3n(CC(O)C(O)C(O)CO)c2cc1C (stereo not drawn) | 6.81 µM (active) | inactive |  |  |
| O=C(NCCCCN1CCOCC1)c1cc2ccccc2o1 | inactive |  |  |  |
| CCCCCCCCCCCCCC(=O)N[C@H](CO)[C@H](O)c1ccc([N+](=O)[O-])cc1 | inactive |  |  | inactive |
| CCC[C@H](N[C@@H](C)C(=O)N1[C@@H]2CCCC[C@H]2C[C@H]1C(=O)O)C(=O)OCC | inactive |  |  | inactive |
| CC(C)CN(C[C@H](O)[C@H](Cc1ccccc1)NC(=O)O[C@H]1CCOC1)S(=O)(=O)c1ccc(N)cc1 | inactive |  |  | inactive |
| CC(C)(F)C[C@H](N[C@@H](c1ccc(-c2ccc(S(C)(=O)=O)cc2)cc1)C(F)(F)F)C(=O)NC1(C#N)CC1 | inactive |  |  | inactive |
| COc1ccc2cc1Oc1ccc(cc1)C[C@H]1c3cc(c(OC)cc3CCN1C)Oc1c(OC)c(OC)cc3c1[C@H](C2)N(C)CC3 | inactive |  |  | inactive |
| N[C@@H](CC(=O)N1CCn2c(nnc2C(F)(F)F)C1)Cc1cc(F)c(F)cc1F | inactive |  |  | inactive |
| Cc1ccc(NC(=O)c2cccc(N(C)C)c2)cc1NC(=O)c1ccc(O)cc1 | inactive |  |  | inactive |
